Screens: PubChem BioAssay, National Center for Advancing Translational Sciences (NCATS)
CHX counter: counter-screen for Shiga toxin inhibitors: cycloheximide protein synthesis inhibition. actives 12% (n = 300,000). max response, %. cell reporter, cycloheximide protein synthesis inhibition counterscreen; in the data active = max response mostly above about 13%, no sharp cut-off; inactive = mostly below about 14%; note: read at 38.3 µM for the half of the compounds with a filed dose; 0% is about no effect
SARS PLpro yeast: blocks SARS-CoV papain-like protease in a yeast assay; S. cerevisiae expressing SARS-CoV PLpro, growth rescue; Potency, µM (doses to about 32.9 µM), without a hit: at the top dose activity, positive = growth rescue, most hits filed as activators; actives 0.19% (n = 330,000); AID 485353; note: potency is the fitted concentration of half-maximal effect; 0% is about no effect; nearly all actives have a fitted effect of over 55% in size
LmPK inh: blocks Leishmania mexicana pyruvate kinase activity | Q27686 | AID 1721 | Potency, µM (highest dose often 57.5 µM), without a hit: top-dose activity change, negative = inhibition, hits mostly inhibitors | actives 0.37% (n = 290,000) | purified LmPK, Kinase-Glo ATP luminescence, 1 h; active = well fitted curve in the direction sought with a large enough effect; inconclusive = small, poorly fitted or top-dose-only effect, or another doubt; inactive = no such curve, though single readings can be large; an effect the other way counts as inactive or inconclusive; note: potency is the fitted concentration of half-maximal effect; % is set by controls: 0 for no effect and ±100 for the full control effect
Target sequence (Q27686 whole entry, looked up): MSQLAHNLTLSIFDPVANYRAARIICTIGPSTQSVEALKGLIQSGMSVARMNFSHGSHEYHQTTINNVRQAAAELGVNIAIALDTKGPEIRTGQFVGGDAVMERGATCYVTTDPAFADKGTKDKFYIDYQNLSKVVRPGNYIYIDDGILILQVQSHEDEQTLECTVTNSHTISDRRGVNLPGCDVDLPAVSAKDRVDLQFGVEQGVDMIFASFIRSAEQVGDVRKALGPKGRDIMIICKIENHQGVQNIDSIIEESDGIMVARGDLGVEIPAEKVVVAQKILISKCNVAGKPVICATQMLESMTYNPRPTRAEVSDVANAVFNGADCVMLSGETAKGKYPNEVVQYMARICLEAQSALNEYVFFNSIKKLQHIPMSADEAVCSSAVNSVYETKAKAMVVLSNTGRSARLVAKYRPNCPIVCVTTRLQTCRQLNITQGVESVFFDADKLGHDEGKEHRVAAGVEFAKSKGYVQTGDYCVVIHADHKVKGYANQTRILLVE
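Screened at intermediate enzyme activity to detect both inhibitors and activators: LmPK at 0.1 nM, with a 0.5 nM enzyme column as activation reference. PEP 0.5 mM, ADP 0.1 mM; ATP detected by luminescence after 1 h.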
TbPYK inhibitor: blocks Trypanosoma brucei pyruvate kinase. TbPYK enzyme, Kinase-Glo Plus ATP luminescence, 45 min. Potency, µM (titrated, usually from 76.8 µM), without a hit: top-dose activity, negative = inhibition, hits mostly inhibitors. AID 624173. actives 0.12% (n = 410,000). Q57TT1; active = well fitted curve in the direction sought with a large enough effect; inconclusive = small, poorly fitted or top-dose-only effect, or another doubt; inactive = no such curve, though single readings can be large; an effect the other way counts as inactive or inconclusive; note: potency is the fitted concentration of half-maximal effect; % is set by controls: 0 for no effect and ±100 for the full control effect; nearly all actives have a fitted effect of over 50% in size
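TbPYK + substrate in 50 mM TEA pH 7.2, 100 mM KCl, 10 mM MgCl2, 0.05% BSA, 0.01% Tween-20; cpd pinned; ADP 130 uM final; 45 min RT; Kinase-Glo Plus 10 min; luminescence endpoint.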
Shiga toxin inh: blocks Shiga toxin action in Vero cells; Vero cells, Shiga toxin protein synthesis inhibition reporter; inhibition, % at 38.7 µM; actives 9.2% (n = 290,000); in the data active = inhibition mostly above about 28%, no sharp cut-off; inactive = mostly below about 43%; note: 0% is about no effect
NS1 inh: influenza NS1 inhibition. actives 0.4% (n = 270,000). Potency, µM (titrated, usually from 46.1 µM), inactives show at the highest dose activity, positive = more growth. AID 2326; note: potency is the fitted concentration of half-maximal effect; actives are rising curves; nearly all actives have a fitted effect of over 50% in size
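A cell-based growth assay was used: compounds that relieve NS1-induced slow growth of budding yeast raise OD600. Assay medium was yeast nitrogen base with ammonium sulphate and -URA supplement, pH 6.0, with 2% galactose.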
Active calls of the source: *; ? = inconclusive; . = no result shown. The entries come from a sample that favours hits as a whole. Unless noted, calls come from the whole dose curve.

SMILES	CHX counter	SARS PLpro yeast	LmPK inh	TbPYK inhibitor	Shiga toxin inh	NS1 inh
O=C1NC(c2ccccc2)=N/C1=C/c1ccco1	39*	12%	?	-5%	72*	6%
COC(=O)c1ccc(CNc2ccc(C(C)=O)cc2)cc1	.	.	.	-3%	.	.
O=C(Nc1ccc(Cl)cc1)c1ccc2oc(=O)n(Cc3ccccc3)c2c1	.	.	.	7%	.	.
O=C(COC(=O)c1ccccc1-c1ccccc1[N+](=O)[O-])c1ccccc1	22*	-7%	10%	-2%	20	3%
CCCc1nn2c(=O)cc(COC(=O)c3ccc(NC(=O)COc4ccccc4F)cc3)nc2s1	.	.	.	1%	.	.
O=C(CSc1ncccn1)Nc1cccc2ccccc12	22*	-1%	-4%	36%	20	-17%
CC[C@H](C)[C@H](NC(=O)[C@H](Cc1ccc(O)cc1)NC(=O)[C@@H](NC(=O)[C@H](CCCN=C(N)N)NC(=O)[C@@H](N)CC(=O)O)C(C)C)C(=O)N[C@@H](Cc1ccc(N)cc1)C(=O)N1CCC[C@H]1C(=O)N[C@@H](Cc1ccccc1)C(=O)O	2	.	.	.	11	.
C(=Nc1ccc(N2CCOCC2)cc1)c1c[nH]c2ccccc12	42*	-1%	-2%	-15%	89*	25%
O=[N+]([O-])c1ccc(COc2cccc(CNc3ccc(F)cc3)c2)cc1	35*	2%	-1%	-4%	37*	19%
Cc1ccc(C2=NN(CC(=O)NCCN(CC(C)C)CC(C)C)C(=O)CC2)cc1	14	2%	4%	4%	-17	-5%
CCOc1ccc(NC(=O)N2CCOc3ccccc32)cc1	.	.	.	-2%	.	.
O=S(=O)(c1cccs1)N1CN(Cc2ccco2)c2nc3ccccc3nc21	31*	0%	7%	-3%	40*	-6%
CCn1nnc(NC(=O)c2cccc(-c3cc4ccccc4oc3=O)c2)n1	40*	7%	0%	-4%	73*	-18%
Clc1ccc(CN2CCC(Cc3ccccc3)CC2)cc1	-6	-14%	-7%	-3%	-11	0%
COC(=O)c1cnn(-c2ccccc2)c1N	10	-2%	-2%	10%	33	10%
CCOC(=O)c1sc(NC(=O)c2sccc2C)cc1C	63*	-18%	?	-24%	70*	-1%
Cc1ccccc1CNCCCSc1nnnn1C	.	.	.	0%	.	.
N#CCC(=O)N/N=C/c1cn(Cc2ccc(Cl)c(Cl)c2)c2ccccc12	1	1%	4%	-1%	-18	6%
O=C(N[C@@H]1C[C@H]2CC[C@@H]1C2)c1ccco1	-1	1%	-5%	3%	-4	7%
CNc1cccc2c1C(=O)c1ccccc1C2=O	16*	-22%	-13%	-8%	33	3%
Cc1ccccc1OCCNC(=S)Nc1ccccc1	10	6%	-1%	0%	15	-5%
Cc1cccc(N2CC(C(=O)Nc3nnc(SCC(=O)NCC4CCCO4)s3)CC2=O)c1 (configuration not stated)	-1	23%	-1%	-11%	-10	9%
O=C(COC(=O)c1ccccc1NCc1ccco1)Nc1ccc2c(c1)OCO2	27*	-4%	-1%	-4%	62*	6%
O=C(NNC(=O)c1ccccc1Cl)c1cccs1	31	9%	2%	13%	35*	9%
COc1ccccc1/C=C1\SC(N2CCC(C)CC2)=NC1=O	26*	-6%	-3%	8%	57*	-5%
SMILES	CHX counter	SARS PLpro yeast	LmPK inh	TbPYK inhibitor	Shiga toxin inh	NS1 inh
O=C(CCNS(=O)(=O)c1ccccc1F)NC1CCCCCC1	.	-5%	.	1%	.	.
CCOC(=O)Cc1csc(Nc2ccc(Cl)cc2)n1	48*	-46%	1%	3%	11*	-13%
COc1ccc(Br)cc1C(=O)Nc1ccc(C(=O)O)cc1	-4	-1%	-4%	-10%	14	-31%
O=C(COc1ccccc1Cl)c1ccc2c(c1)CCCC2	26*	-20%	-3%	-9%	53*	-1%
Cn1c(CNc2ccc(F)cc2)nc2ccccc21	34*	-2%	?	-5%	71*	-12%
CC1CCCN(C(=O)CNS(=O)(=O)c2cccs2)C1 (configuration not stated)	27*	4%	-1%	-3%	54	6%
